Bioassay records from PubChem BioAssay.
Methyltransferases: Primary Screen for Target Class Profiling of Small Molecule Inhibitors of Methyltransferases | purified enzyme, MTase-Glo SAH luminescence; active compounds read low | calls only at 40 µM | hit rate 3.9% among 25,000; call rule not given here
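Each enzyme was reacted with SAM and its substrate, with compounds tested once at 40 uM; SAH formed was read by MTase-Glo luminescence.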
Starred values were filed as active, the others as inactive; i = inactive; + = active, no number; ! = a repeat was not active. This is one part of a sample in which hits are shown more often than they occur. % is scaled to controls: 0 for no effect and ±100 for the full control effect.

SMILES | Methyltransferases
Cc1ccccc1-c1cc(O)c2c(c1)CN(C(=O)C1CCNCC1)CCO2 | i
CCCn1c(=O)c2ccc(C(=O)NCC(C)C)cc2n2c(=O)n(CC(=O)NCc3ccccc3)nc12 | i
CCCCN1C(=O)c2cc(C(=O)Nc3c(C)cccc3CC)nn2CC1(C)C(=O)NC1CCCC1 (stereo not given) | i
CC1(C(=O)NC2CCCCCC2)Cn2c(cc3ccccc32)C(=O)N1CC1CCCO1 (stereo not given) | i
C=C1C(=O)OC2/C=C(\CO)CC/C=C(\C=O)CC(OC(=O)CC(C)C)C12 (stereo not given) | +
CCCn1c(=O)c2ccc(C(=O)NCC(C)C)cc2n2c(=O)n(CC(=O)Nc3ccccc3CC)nc12 | i
Cc1ccc(C)c(N2CCN(C(=O)CCc3nnc4n(CCC(C)C)c(=O)c5ccccc5n34)CC2)c1 | i
CN(Cc1ccc(C(=O)O)cc1)c1ccc(OCc2c(-c3c(Cl)cccc3Cl)noc2C2CC2)nc1C(F)(F)F | +
CC(CCc1ccc(O)cc1)O[C@@H]1O[C@H](CO[C@@H]2OC(CO)[C@H](O)[C@H]2O)[C@@H](O)[C@H](O)[C@H]1O (stereo not given in full) | i
CC(C)CCNC(=O)C1(C)Cn2c(ccc2-c2ccco2)C(=O)N1CCc1ccccc1 (stereo not given) | i
COc1ccc(C(=O)N(CCC(C)C)Cc2nc(C)c(C)n2Cc2ccccc2C)c(OC)c1 | +
O=C(c1ccc2c(=O)nc3c(-c4ccccc4F)n[nH]n3c2c1)N1CCN(c2ccccc2)CC1 | i
COC(=O)c1ncn2c1C(=O)N(Cc1cccc(OC)c1OC)C(C)(C(=O)NC1CCCCC1)C2 (stereo not given) | i
COc1cc(C(O)C2COC(c3ccc(OC4OC(CO)C(O)C(O)C4O)c(OC)c3)C2CO)ccc1O (stereo not given) | i
CC1(C(=O)NC2CCCCC2)Cn2nc(-c3ccco3)cc2C(=O)N1CCCc1ccccc1 (stereo not given) | i
O=C(O)Cc1c(-c2ccccc2)c2cc(Br)ccc2[nH]c1=O | i
CCOc1ccc(OCC)c(NS(=O)(=O)c2ccc3[nH]c(=O)[nH]c3c2)c1 | i
Cc1noc2c(-c3cnn(C)c3)cc(-c3cccnc3)nc12 | i
OC[C@H]1O[C@@H](OCCc2ccccc2)[C@H](O[C@@H]2OC[C@@H](O)[C@H](O)[C@H]2O)[C@@H](O)[C@@H]1O | +
Cc1ccc(-c2nnn3c2nc(NCCc2c[nH]c4ccccc24)c2ccccc23)cc1 | i
Cc1cc2c(C(C)C)c(O)c(O)c(C=O)c2c(O)c1-c1c(C)cc2c(C(C)C)c(O)c(O)c(C=O)c2c1O | +
Cc1ccc(CNC(=O)C2(C)Cc3ccccc3C(=O)N2Cc2ccc(C(F)(F)F)cc2)cc1 (stereo not given) | i
Cc1cccc(NC(=O)CSc2nnc3n(CCCOC(C)C)c(=O)c4ccccc4n23)c1 | i
CCc1cccc(NC(=O)c2cc3n(n2)CC(C)(C(=O)NC2CCCCCC2)N(C)C3=O)c1 (stereo not given) | i
CCCn1c(=O)c2cc(Cl)ccc2n2c(SCC(=O)Nc3ccc(OC)cc3)nnc12 | i
SMILES | Methyltransferases
CCOc1ccc(CCNC(=O)C(CC)n2ccc3cc(S(=O)(=O)N4CCCCC4)ccc32)cc1 (stereo not given) | i
COC(=O)c1ccc(=O)c2nc3/c(=C/O)c(O)cc(=O)c3[nH]c12 | +
CCC(C)NC(=O)c1ccc2c(=O)n(C)c3nn(Cc4ccccc4Cl)c(=O)n3c2c1 (stereo not given) | i
CC(NC(=O)Cn1ccc2cc(S(=O)(=O)N3CCCC3)ccc21)c1ccccc1 (stereo not given) | i
Cc1ccc(C(=O)Cn2nc3n(CCCOC(C)C)c(=O)c4ccccc4n3c2=O)c(C)c1 | i
CSc1ccc(CCNC(=O)c2cc3n(n2)CC(C)(C(=O)NCCC(C)C)N(C)C3=O)cc1 (stereo not given) | i
COc1ccc(C)cc1NC(=O)CCC[C@@H]1[C@H]2CCCN3CCC[C@@H](CN1C)[C@@H]23 | i
CCCNC(=O)c1cc2n(n1)CC(C)(C(=O)NC1CCCC1)N(C)C2=O (stereo not given) | i
Cc1cccc(NC(=O)N2Cc3c(sc4c3CCCC4)-n3cccc3C2c2ccccc2)c1 (stereo not given) | i
CC(C)=C1C[C@@]2(C)C(=CC1=O)CC[C@@H](O)[C@@H]2C | i
Cc1cc2c(cc3n2CC(C)(C(=O)NC2CCCCCC2)N(Cc2ccccc2F)C3=O)o1 (stereo not given) | i
CC1=CCC(O)C2(C)CCC3C(C)C(=O)OC3C12 (stereo not given) | +
CC(C)C(NS(=O)(=O)c1ccc2c(c1)oc(=O)n2C)C(=O)N1CCN(c2ccc(F)cc2)CC1 (stereo not given) | i
C=C1C(=O)O[C@@H]2[C@H]3O[C@]3(C)CCC=C(C)CC[C@@H]12 | i
CN1CCN(C(=O)c2ccc(Nc3nccc(-c4cccs4)n3)cc2Cl)CC1 | +
CC(O)(CC(=O)O)CC(=O)O[C@@H]1[C@@H](O)[C@H](OCCc2ccccc2)O[C@H](CO)[C@H]1O (stereo not given in full) | i
COc1cccc(CSc2nnc3n(Cc4ccc(C)cc4)c(=O)c4ccccc4n23)c1 | i
NC(=O)c1ccccc1 | i
O=C(CSc1nnc2n(CCc3ccccc3)c(=O)c3ccccc3n12)Nc1ccc(F)cc1F | i
CC(=O)Nc1c2n(c3ccccc13)CC(C)(C(=O)NC1CCCCCC1)N(Cc1ccco1)C2=O (stereo not given) | i
CC1(C(=O)NC2CCCCC2)Cn2c(ccc2-c2ccco2)C(=O)N1Cc1ccccc1 (stereo not given) | i
CN1C(=O)c2cc(C(=O)N3CCN(Cc4ccccc4)CC3)nn2CC1(C)C(=O)NC1CCCCC1 (stereo not given) | i
CCCn1c(=O)c2cc(F)ccc2n2c(SCC(=O)Nc3cc(OC)cc(OC)c3)nnc12 | i
CN(C)CCCN1c2ccccc2Sc2ccccc21 | i
C=CC(=O)Nc1ccc(CN2C(=O)N(c3cc(OC)cc(OC)c3)Cc3cnc(Nc4ccc(N5CCN(C)CC5)cc4)nc32)cc1 | +
SMILES | Methyltransferases
COc1ccc2cc3n(c2c1)CC(C)(C(=O)NCC1CCCO1)N(Cc1cccs1)C3=O (stereo not given) | i
CC(C)NCC(O)c1ccc(O)c(O)c1 (stereo not given) | i
COc1ccccc1NS(=O)(=O)c1ccc2c(c1)NC(=O)C(C)C(=O)N2 (stereo not given) | i
CC(=O)/C=C/C1(O)C(C)=CC(=O)CC1(C)C (stereo not given) | i
NCCOc1cc(C(=O)Nc2cc(OCCN)c3ccccc3n2)nc(C(=O)Nc2cc(OCCN)c3ccccc3n2)c1 | +
N#Cc1cc(-c2ccnc(Nc3ccc(N4CCOCC4)cc3)n2)ccc1OC1CCOCC1 | i
COc1ccccc1CN1C(=O)c2c(-n3cccc3)c3ccccc3n2CC1(C)C(=O)NC1CCCC1 (stereo not given) | i
COc1ccc(OC)c2c1cc1n2CC(C)(C(=O)NC2CCCC2)N(CCc2ccccc2)C1=O (stereo not given) | i
CN(C)CCCNc1nc(CN2CCN(C(c3ccc(Cl)cc3)c3ccc(Cl)cc3)CC2)nc2ccccc12 | +
COc1ccc(OC)c2c1cc1n2CC(C)(C(=O)NC2CCC(C)CC2)N(Cc2cccnc2)C1=O (stereo not given) | i
